Bioassay records as filed in PubChem.
tim10-1 inh: inhibits growth of tim10-1 mutant yeast. S. cerevisiae tim10-1 ts strain growth, BacTiter-Glo, 24 h. 330,000 compounds, 2.2% hits. inhibition, % at 20 µM. AID 463190;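 active means inhibition of at least 40%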;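 further: mutant grown at 25 °C; 0% = DMSO wells with yeast and 100% = wells holding no yeast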
TIM10 inh: TIM10 yeast growth inhibition | S. cerevisiae TIM10 strain growth, BacTiter-Glo luminescence, 24 h | AID 463195 | inhibition, % at 10 µM | 330,000 compounds, 1.4% hits;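 active means inhibition of 40% or more at the single tested concentration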;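 further: wild-type TIM10 isogenic control strain grown at permissive 25 °C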
tim23-1 inh: tim23-1 yeast growth inhibition; AID 463212; inhibition, % at 20 µM; S. cerevisiae tim23-1 growth, BacTiter-Glo luminescence, 24 h; 330,000 compounds, 1.3% hits;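 active means growth inhibition of the mutant yeast at or above 50%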;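 further: temperature-sensitive mutant grown at 25 °C; plate controls were DMSO-treated mutant yeast for no effect and medium wells lacking yeast for full effect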
CR mimetic SO: caloric restriction mimetics inhibiting age-related superoxide in yeast | S. cerevisiae aged cells, superoxide DHE fluorescence; hits give low values | superoxide response (% of plate mean), % at 10 µM | 330,000 compounds, 0.18% hits | AID 2690;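 active means superoxide response under a set limit, about three screen SD below normal, cut at about 65% in these data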;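 further: yeast aged for seven days with compound at 30 °C before DHE staining; 100% = average MFI of all compound-treated wells on the plate with controls excluded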
NLRP3 yeast inh: NALP3 inhibition in yeast; Yeast reconstituted NLRP3/ASC/caspase-1, beta-gal luminescence, 24 h; inhibition, % at 10 µM; 330,000 compounds, 0.39% hits; AID 2825;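 active means inhibition of 50% or more; inactive means inhibition below 50%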;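 further: plate controls were induced DMSO wells for no effect and uninduced yeast grown without galactose for full effect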
tim23-1 confirm: tim23-1 yeast growth inhibition, confirmed | shares compounds with tim23-1 inh | S. cerevisiae tim23-1 growth, BacTiter-Glo luminescence, 24 h | inhibition, % at 20 µM | 4,400 compounds, 83% hits;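 active means inhibition above about 39% in either of two replicate wells at 20 µM, limit read from the data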;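 further: temperature-sensitive tim23-1 mutant grown at 25 °C; 0% = DMSO wells with yeast and 100% = medium wells without yeast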
* = called active by the depositor; . = no result shown. This is a sample that favours compounds with a hit; in the whole collection about 3.8% have one here.

SMILES	tim10-1 inh	TIM10 inh	tim23-1 inh	CR mimetic SO	NLRP3 yeast inh	tim23-1 confirm
Cc1ccc(S(=O)(=O)NC(=O)c2cccn2C)cc1	8.8	-13.2	4.5	90.6	3.2	.
COc1ccccc1C(=O)Nc1cccc(NC(C)=O)c1	11.2	13.5	4.7	84.0	3.8	.
CCOC(=O)c1c(C)oc2c1c(C(c1ccccc1)N1CCOCC1)c(O)c1ccccc12 (stereo unspecified)	38.9	39.2	66.2*	93.3	8.1	42.8*
CCOC(=O)/C(C#N)=C/c1cc2cc(C)c(C)cc2nc1Cl	-3.3	30.0	61.9*	89.1	15.6	69.5*
N#C/C(=C\c1c[nH]c2ccccc12)C(=O)NC1CCCC1	11.8	28.5	58.8*	97.7	19.6	44.2*
CCCCNC1=CC(=O)C(=O)c2ccccc21	-3.1	21.8	55.3*	157.4	8.8	55.6*
CC(=O)N1CCC(C(=O)N2CCN(S(=O)(=O)c3ccc(Cl)s3)CC2)CC1	8.2	4.5	5.2	106.5	-10.5	.
CCC1=C(OC(=O)N(CC)CC)N2C(=O)OC(=NCCc3c[nH]c4ccccc34)[C@]2(C)[C@H]2C1=CC[C@H]1C(=O)N(CC(=O)OC)C(=O)[C@H]12	1.0	-4.2	13.7	98.2	-2.9	.
FC(F)Oc1ccc(/C=N/n2c(Cc3ccc(Br)cc3)n[nH]c2=S)cc1	29.4	31.0	51.0*	103.2	25.8	53.0*
Cn1c(N2CCOCC2)nc2c1c(=O)n(Cc1ccc(Cl)c(Cl)c1)c(=O)n2C	37.1	15.2	54.8*	86.4	43.4	37.5
CN(Cc1ccc(Cl)c(Cl)c1)C(=O)CN1C(=O)NC2(CCCC2)C1=O	10.6	-6.4	17.1	105.5	16.4	.
Cn1nnnc1Sc1ncnc2scc(-c3cccc(C(F)(F)F)c3)c12	18.5	11.9	53.3*	102.4	23.7	45.9*
COc1ccccc1[C@@H]1C(c2ccccc2)=NN(c2ccc(Br)cc2)[C@H]1C(=O)N1CCOC1=O	20.8	14.1	52.8*	97.8	.	26.9
CCOC(=O)c1cnc(-c2ccccc2)nc1N1CCOCC1	28.7	-12.3	-4.6	100.9	-0.6	.
COC(=O)Cc1ccc(NC(=S)NCc2cccc(OC)c2)cc1	16.8	-0.4	1.9	84.2	10.7	.
Clc1cccc(-c2ccc3ncnc(NCc4cccs4)c3c2)c1	18.8	23.7	50.8*	84.0	9.7	40.2*
O=C(COc1ccc(F)cc1)NN1C(=O)CSC1=S	29.7	29.0	25.3	105.0	21.8	.
O=C(c1cc2c(s1)-c1ccccc1OC2)N1CCc2ccccc2C1	23.9	13.5	37.9	111.0	8.1	.
O=C1CN(c2ccc(F)cc2)C(=S)N1c1ccccc1	25.9	6.7	56.9*	92.1	19.8	-15.5
O=C(COC(=O)Cc1cccs1)NCc1ccc(F)cc1	0.8	-1.5	6.6	102.4	7.0	.
CSc1ccc(C2=CC(=O)C[C@H](c3ccc(F)cc3)C2)cc1	14.9	4.3	35.7	113.0	11.5	.
CN(C)C(=S)NC(=O)C12CC3CC(C)(CC(C)(C3)C1)C2	4.1	10.6	30.1	88.6	12.6	.
CCCCCN=Cc1c(C)[nH]n(-c2nc3ccccc3s2)c1=O	21.3	11.8	55.8*	104.1	4.0	47.8*
C#CCSc1nncn1C(=O)/C=C/c1ccccc1	35.4	12.3	52.1*	103.6	-0.4	76.8*
COC(=O)C1CCN(C(=O)c2cc(-c3ccc(Cl)s3)nc3ccccc23)CC1	15.0	9.9	52.3*	105.3	-0.8	52.0*
SMILES	tim10-1 inh	TIM10 inh	tim23-1 inh	CR mimetic SO	NLRP3 yeast inh	tim23-1 confirm
Cc1ccc(CNc2nc(-c3cccnc3)nc3ccccc23)cc1	31.3	-5.0	43.3	92.7	15.5	.
COC(=O)C1=C(C(=O)OC)C(c2cc(Cl)ccc2O)c2sc(=O)[nH]c2S1 (stereo unspecified)	34.4	33.0	62.1*	118.8	6.0	57.7*
CCC(C)N(C)C1CCN(C(=S)Nc2cccc(SC)c2)CC1 (stereo unspecified)	2.8	-15.1	-5.6	104.8	15.3	.
S=c1[nH]nc(COc2ccccc2)n1/N=C/c1cccc(Cl)c1Cl	31.6	39.0	61.2*	105.2	24.7	44.4*
CCOc1ccc(-c2nc(N)ncc2Oc2ccc(OC)cc2)c(O)c1	20.7	31.2	55.9*	116.8	12.5	62.5*
Cc1ncc(CO)c(CNc2ccc(Oc3ccccc3)cc2)c1O	-3.7	7.7	-11.0	91.4	20.4	.
O=C(c1cc(Br)c(Br)s1)N1CCc2ccccc2C1	1.6	27.3	51.6*	78.2	7.0	53.4*
CCOC(=O)C1CCCN(C(=S)Nc2ccc(S(=O)(=O)N3CCOCC3)cc2)C1 (stereo unspecified)	2.0	-2.9	1.9	111.4	4.9	.
O=C(/C=C/c1ccccc1)NCCc1c[nH]c2ccccc12	-11.1	18.8	59.3*	90.8	13.9	59.6*
O=C(NCCc1c[nH]c2ccccc12)/C(=C\c1ccco1)NC(=O)c1ccco1	13.9	3.6	94.2*	104.8	6.0	3.6
CCCCOC(=O)CCc1c(C)n[nH]c1C	-2.4	4.4	8.6	115.6	1.8	.
CCN(CC)c1nc(-c2ccccc2)nc2ccccc12	26.9	32.1	51.3*	101.3	18.2	42.6*
COc1ccccc1/C=C1/C(=O)N(c2cc(C)cc(C)c2)C(c2cccc([N+](=O)[O-])c2)S1(=O)=O (stereo unspecified)	36.2	19.9	31.4	88.1	9.0	.
COc1ccccc1C(=O)Nc1cc(-c2ccc(C)cc2)no1	29.4	27.5	55.4*	103.5	23.7	46.9*
COc1ccc(NC(=O)CCOc2ccccc2C)cc1S(=O)(=O)N1CCCCC1	5.1	6.1	18.6	91.8	10.8	.
CC(C)NC(=S)N/N=C/c1cccs1	14.8	28.3	40.3	92.8	12.9	.
O=C1/C(=C/c2ccc(Br)cc2)Oc2cc(O)ccc21	19.2	28.9	55.7*	99.3	14.7	50.8*
Cc1ccc(C(=O)O/N=C(\N)c2ccccn2)c(Cl)c1	35.8	33.1	51.2*	102.0	35.0	53.9*
COc1ccc2nc(NC3=NCCC3)sc2c1	9.0	17.5	11.5	104.2	32.4	.
O=C(COC(=O)C1CC2CCCC(C1)C2=O)NNC(=O)c1ccc([N+](=O)[O-])cc1 (stereo unspecified)	10.0	4.3	12.5	120.3	10.0	.
CC(=O)Nc1ccc(C2CC(c3ccc(Cl)cc3)=NN2c2ccccc2)cc1 (stereo unspecified)	38.3	22.6	63.1*	106.5	-11.0	41.5*
Cc1ccccc1C(=O)Oc1ccc(Sc2ccc(O)cc2)cc1	22.1	26.0	56.8*	93.3	21.2	-13.5
c1ccc(CNc2nc(-c3ccccc3)nc3ccccc23)cc1	33.2	21.0	56.3*	84.7	28.3	24.0
Cc1cccc(-n2nc3c(c2NC(=O)C(C)C)CS(=O)(=O)C3)c1C	11.0	-6.9	7.6	100.3	6.5	.
Cc1ccc(-c2c(=O)n(O)c3ccccc3[n+]2[O-])cc1	0.3	10.9	15.0	125.5	27.1	.
COc1cccc(Nc2nc(-c3sc(N)nc3C)cs2)c1	15.5	9.9	23.3	92.2	22.4	.
